Target: AMP-activated protein kinase, AMPK (Homo sapiens) (UniProt P54646+O43741+P54619+Q9UGJ0+Q9Y478+Q13131+Q9UGI9)
Test: AMP-dependent Kinase enzyme assay. An in vitro enzyme assay that detects ADP turnover that is directly proportional to AMPK activity. This uses naive AMPK that is activated during the assay with MK-8722
Format: functional
Parameters: scale not given: direction of the effect not stated beside the values
Conditions: 30 µM

Row | SMILES | Percent Effect
1 | Cc1nc(-n2nc(-c3cccs3)cc2N)[nH]c(=O)c1C | -14.4%
2 | Cc1cc(N2CCC3(CCCN(CCO)C3=O)C2)nc(C)c1C#N (centres undefined) | 14.2%
3 | COCCN1CCCC(c2nccnc2-c2cccc(Cl)c2)C1 (centres undefined) | -11.9%
4 | COC(=O)CC1CCCCN1CC(=O)Nc1cc(F)ccc1F (centres undefined) | 7.24%
5 | Cc1ccc(CN(C(=O)NCC2CCCO2)C2CC2)o1 (centres undefined) | -2.62%
6 | Cc1cc(CC(=O)NC2CCCN(c3ccccc3F)C2=O)n[nH]1 (centres undefined) | 10.6%
7 | Clc1ccc2cccnc2c1CNC1CCc2ncnn2C1 (centres undefined) | 3.85%
8 | COCC(NC(=O)c1cn2ccsc2n1)c1ccnn1C (centres undefined) | -19.1%
9 | O=C(Nc1ccc(F)cc1F)NC1(CO)CCOCC1 | 4.61%
10 | COc1cc(C)c(S(=O)(=O)CC(=O)N(C)C(C)C)cc1OC | 5.04%
11 | CN(Cc1ccc(F)c(F)c1)Cc1cc2c(cc1Br)OCCO2 | -7%
12 | COC(=O)N1CCCCC1C(=O)N1CCCN(c2ccnc(C)c2)CC1 (centres undefined) | -3.17%
13 | CCN(CC)C1CCN(C(=O)Nc2cc(F)c(OC)c(F)c2)C1 (centres undefined) | -3.29%
14 | CCNC(=O)[C@@H]1C[C@H](N)CN1c1cc(C(F)(F)F)nc(N(C)C)n1 | -12%
15 | CN(C)C(C(=O)N1CCN(CCn2cccc2)CC1)c1cccc(F)c1 (centres undefined) | -11.9%
16 | O=C(Cc1ccccc1Cl)Nc1cc(N2CCCC2)ncn1 | 0.395%
17 | COc1cccc2c1OCC(Cc1cc(C(N)=O)ccn1)C2 (centres undefined) | -13%
18 | O=C(CCn1cc(Cl)cn1)N1CCC2(CC1)OCCCC2O (centres undefined) | -8.21%
19 | CN(C)c1nc(N)nc(CN2CCCC(c3ccccc3)CC2)n1 (centres undefined) | -3.69%
20 | CCc1ccccc1OCCN(C)C(=O)CN1CCCC1 | -130%

Row | SMILES | Percent Effect
21 | Fc1cccc(CN2CCC[C@@H](Cn3nnc(-c4ccccn4)n3)C2)c1 | 10.2%
22 | Cc1nn(C)c2nc(N3CCCC3c3nccs3)sc12 (centres undefined) | -1.47%
23 | CN(C)C(CNC(=O)CCNC(=O)OCC(F)(F)F)c1ccsc1 (centres undefined) | 3.22%
24 | O=C(NCC(O)c1cccc(F)c1)C1CCN(C(=O)C2CCC2)CC1 (centres undefined) | -3.62%
25 | Cn1cccc1C1CCCN1Cc1noc(C(C)(C)C)n1 (centres undefined) | -15%
26 | Cc1cc(CC(=O)NC2CCCN(Cc3ccccc3)C2=O)n[nH]1 (centres undefined) | 9.56%
27 | NCc1cccc(NC(=O)CCN2CCOCC2)c1 | -8.1%
28 | CC(NC(=O)N1CCCN(C)CC1)c1ccc(S(N)(=O)=O)cc1 (centres undefined) | 5.68%
29 | Cc1c(NC(=O)N(C)CCO)cccc1OC1CCCC1 | -3.01%
30 | NC(=O)NC1CCN(Cc2ccc(Br)c(F)c2)CC1 | 4.07%
31 | C[C@@H]1CN(S(=O)(=O)N2CCCC2)CC[C@@]1(O)C1CCOCC1 | -5.74%
32 | O=C(NCc1ccc(-n2cncn2)nc1)c1cc[nH]n1 | 2.82%
33 | CC(NC(=O)N1CCC1)c1ccc(S(N)(=O)=O)cc1 (centres undefined) | 7.72%
34 | Cc1ncc(CNC(=O)NCc2c(F)cccc2OC(F)F)s1 | 6.42%
35 | COC(=O)c1ccoc1CN(C1CC1)C1CCS(=O)(=O)C1 (centres undefined) | 7.17%
36 | Cn1cc(CN2CCOC(Cc3cccc(F)c3)C2)cn1 (centres undefined) | 4.61%
37 | CN1CCOC(CNCC(=O)NCCCc2ccccc2)C1 (centres undefined) | -10%
38 | N#Cc1cccc(N2CCC(CO)(CCCc3ccccc3)CC2)n1 | 6.03%
39 | CN(C)S(=O)(=O)c1ccc(=O)n(CC2CCCO2)c1 (centres undefined) | 20.4%
